Most compounds without a hit are left out; they make up all but 4.8% or so of the library.
hgDAF-12 ag = hgDAF-12 agonism, primary luciferase screen | HEK293 GAL4-hgDAF12 UAS-luciferase reporter, agonist luminescence; normalized to butyrate control | activation, % at 6.8 µM | actives 1.8% (n = 370,000);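 active means activation above a cutoff set at the mean of all screened compounds plus 3 SD, cut at about 10% in these data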;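 further: 0% = DMSO wells and 100% = sodium butyrate wells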
ssDAF-12 act = activates DAF-12 receptor from parasite S. stercoralis | actives 1% (n = 370,000) | activation, % at 6.8 µM | HEK293 ssDAF-12/GRIP1 lit1-tk-luc reporter, luminescence; % of 3 µM dafachronic acid response | AID 652126;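 active means activation above the mean over all tested compounds plus 3 SD, cut at about 0.9% in these data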;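 further: 0% = DMSO-only wells and 100% = 3 µM delta7-dafachronic acid wells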
hcDAF12 agonist = activators of H. contortus DAF-12 nuclear receptor; actives 1.4% (n = 370,000); activation, % at 6.8 µM; HEK293 hcDAF-12 lit1-tk-luc reporter, luminescence; 0% DMSO, 100% Δ7-dafachronic acid;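 active means activation above the mean of all tested compounds plus 3 SD, cut at about 5.5% in these data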;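 further: 100% = response to 3 µM Δ7-dafachronic acid high control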
DAX1 inh-1 = inhibits human nuclear receptor DAX1. HEK293 Gal4-DAX1 luciferase reporter, luminescence. inhibition, % at 6.75 µM. actives 0.99% (n = 340,000). AID 504766;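 active means inhibition above the mean over all tested compounds plus 3 SD, cut at about 4.2% in these data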;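 further: 0% = DAX1-transfected cells with DMSO and 100% = empty-vector control cells with DMSO; inhibition shows as a rise in luminescence from relieved DAX1 repression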
Target sequence (P51843 207-470 limits assumed): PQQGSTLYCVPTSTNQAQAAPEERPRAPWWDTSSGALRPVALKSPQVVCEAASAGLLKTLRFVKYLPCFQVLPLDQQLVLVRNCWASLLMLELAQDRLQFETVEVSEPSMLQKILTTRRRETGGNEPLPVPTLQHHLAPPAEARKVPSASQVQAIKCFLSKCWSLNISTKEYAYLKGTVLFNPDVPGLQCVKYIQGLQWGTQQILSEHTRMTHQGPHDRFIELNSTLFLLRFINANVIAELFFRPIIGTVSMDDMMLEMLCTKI
DAX1 inh-2 = inhibitors of DAX1 repression of SF-1 activated StAR promoter | HEK293T StAR-luciferase reporter, SF-1/DAX-1 repression relief | inhibition, % at 6.8 µM | actives 1.1% (n = 370,000);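 active means inhibition above the mean over all tested compounds plus 3 SD, cut at about 3.6% in these data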;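 further: 0% = DAX-1 cells with DMSO and 100% = cells lacking DAX-1 with DMSO; higher inhibition means more luminescence from relief of DAX-1 repression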
SMARCA2 act = increases SMARCA2 function in MMTV reporter cells; actives 1% (n = 370,000); MG213 cells, MMTV-luciferase reporter, dexamethasone, overnight; activation, % at 9.1 µM; in the data active means activation above about 7.8%;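 further: 0% = vehicle wells and 100% = reference activator wells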
SMARCA2 act conf = confirmation of SMARCA2 (BRM) function activators. shares compounds with SMARCA2 act. MG213 cells, MMTV-luciferase with dexamethasone, luminescence, overnight; MG213 cells expressing E1A, Rb sequestered; DMSO wells 0%, reference activator 100%. activation, % at 9.1 µM. actives 30% (n = 3,500). AID 652260;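 active means activation above its plate's cutoff, the mean activation of tested wells plus 3 SD, cut at about 7.9% in these data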
VP16 Luc act = counter-screen for SMARCA2 activators: GAL4-VP16 luciferase reporter activation; shares compounds with SMARCA2 act; HEK293 GAL4-VP16 pG5luc reporter, luciferase luminescence; scaled: DMSO wells 0%, SAHA wells 100%; activation, % at 9.1 µM; actives 41% (n = 3,500); AID 686939;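 active means activation above the solvent-only control well mean plus 3 SD, averaged across control plates, cut at about 5.2% in these data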
Active calls of the source: *; . = no result given.

SMILES	hgDAF-12 ag	ssDAF-12 act	hcDAF12 agonist	DAX1 inh-1	DAX1 inh-2	SMARCA2 act	SMARCA2 act conf	VP16 Luc act
CCCNC(=O)C1(C)CCCN(C(=O)c2cc(C(C)(C)C)nn2C)C1 (centres undefined)	3.5	-0.7	-1.1	.	0.0	-3.1	.	.
O=C(Nc1ccccc1C(=O)NCc1ccccc1)C1=CSCCO1	-0.2	-1.5	-0.6	1.3	-0.1	11.7*	-1.8	0.7
COC(=O)/C=C1\OCc2cc(C)ccc21	7.4	-0.4	-0.2	.	1.3	12.7*	7.0	3.1
Cc1ccccc1CSc1nnc(-c2ccncc2)o1	3.9	-1.4	-0.3	0.4	1.1	1.1	.	.
Cc1occc1C(=O)NNC(=O)C1CC1	-2.1	-0.9	0.3	1.0	1.2	9.5*	5.9	1.1
c1ccc(C2Nc3ccccc3-c3nc4ccccc4n32)nc1 (centres undefined)	9.9	-0.3	0.3	0.8	1.0	10.1*	1.3	1.0
O=C(CSCc1ccccc1Cl)NCCSc1ccccn1	4.9	-1.3	-1.3	3.4	0.1	4.8	.	.
C[C@@H]1CCCCO[C@H](CN(C)C(=O)c2ccncc2)[C@H](C)CN([C@@H](C)CO)C(=O)c2cc(NC(=O)c3ccccc3)ccc2O1	1.8	-0.7	-1.4	2.0	0.6	-3.4	.	.
Cc1cnc(NS(=O)(=O)c2ccc(N)cc2)nc1-c1ccccc1O	-2.8	-1.6	-1.1	1.5	0.9	-4.7	.	.
C[C@H](O)[C@@H]1CN2CCc3c([nH]c4ccc(-c5ccc6c(c5)OCO6)cc34)[C@@H]2C[C@@H]1N(C)C(=O)NC1CCCCC1	-1.6	-0.9	-1.1	-1.9	-0.9	-2.6	.	.
Cc1ccc(S(=O)(=O)NCC(=O)OC(C)C(=O)NCc2ccc3c(c2)OCO3)cc1 (centres undefined)	-0.4	-0.9	-0.5	-1.8	-0.9	-2.5	.	.
COc1ccc(/C(N)=N/OC(=O)c2ccco2)cc1	11.1*	0.3	4.0	-1.4	3.9*	8.6*	7.5	13.2*
CC(=O)Nc1ccc(N=Nc2c(C)[nH]n(C(N)=S)c2=O)cc1	0.8	-1.0	0.7	0.8	0.6	1.7	.	.
COc1cccc(/C=N/N=C(\N)c2nonc2N)c1O	12.7*	-0.2	3.0	2.9	2.8	8.6*	6.6	12.2*
Cc1cccc(OCCN2C(=O)c3ccccc3C2=O)c1	8.2	0.2	2.1	2.4	1.8	9.6*	4.1	4.6
COc1ccccc1NC(=O)N(C)C[C@H]1OCc2cnnn2CCCC(=O)N([C@H](C)CO)C[C@H]1C	-2.2	0.1	1.2	2.1	0.8	-0.3	.	.
COc1cccc(NC(=O)CN2C(=O)NC3(CCc4ccccc43)C2=O)c1 (centres undefined)	-0.7	-1.7	-0.2	0.0	1.4	9.0*	0.0	0.3
Cc1ccccc1N/C(SCc1cccc(Br)c1)=C(/C#N)C(N)=O	-1.6	-1.1	0.5	0.5	-0.2	9.7*	-3.9	0.5
COc1ccccc1C(=O)N1CCCC(c2nc(-c3cccs3)no2)C1 (centres undefined)	0.9	-0.6	-1.0	.	0.1	2.8	.	.
O=C(c1ccncc1F)N1CCC(n2nnc3ncccc32)CC1	0.3	-0.4	-0.5	.	-0.1	8.1*	-0.2	-0.7
C=C1CC[C@@]23CC[C@]4(C)[C@@](OC2=O)([C@@H]3C1)[C@H]1O[C@H]1C1[C@@]2(C)CC[C@H](O)C(C)(C)C2CC[C@]14C (some centres undefined)	.	.	.	-0.8	.	.	.	.
O=C(N/N=C/c1cccc2ccccc12)c1n[nH]c2c1CCCC2	2.0	0.3	1.2	2.2	0.3	-0.4	.	.
COc1cc2c(cc1OC)-c1cc(Nc3ccccc3Br)nc(=O)n1CC2	-3.6	-1.6	-4.8	1.4	-0.7	12.7*	8.6*	15.6*
CC1C(=O)Nc2ccccc2N1C(=O)c1ccc(O)cc1 (centres undefined)	0.7	-0.9	-3.2	1.4	0.0	-0.3	.	.
CC(C)c1ccc(C(=O)CN2C(=O)NC3(CCc4ccccc43)C2=O)cc1 (centres undefined)	4.0	-1.6	-0.5	0.1	-0.2	10.5*	2.7	0.1
SMILES	hgDAF-12 ag	ssDAF-12 act	hcDAF12 agonist	DAX1 inh-1	DAX1 inh-2	SMARCA2 act	SMARCA2 act conf	VP16 Luc act
COC(=O)c1ccc2nc(-c3ccc(OC)c(OC)c3)c(CC3CCCCC3)n2c1	1.6	-0.7	-1.0	.	0.4	-1.8	.	.
Oc1ccc(/C=N/Nc2ncnc3nc[nH]c23)cc1	6.6	0.3	0.0	3.0	-0.3	5.2	.	.
Cc1cc(-n2cnnn2)ccc1C(C)C	2.9	-1.4	-1.1	1.9	0.2	8.5*	3.4	1.6
CCCc1ccc(OCc2ccc(C(=O)N3CCSCC3)o2)cc1	7.8	-0.4	1.5	0.1	1.5	8.3*	3.8	7.4*
O=C(Nc1cnc2sccn2c1=O)c1ccccc1Cl	8.9	-0.7	2.7	0.4	3.9*	8.0*	15.3*	11.3*
C/C(=N\NC(=O)c1c(Br)c(C)nn1C)c1cccc(NC(=O)c2ccccc2F)c1	-1.3	-1.6	-1.1	-0.9	0.4	1.2	.	.
O=C(/C=C/c1ccco1)NC(=S)Nc1cccc(C(=O)O)c1	2.2	-0.8	-0.1	-1.0	0.3	8.4*	6.3	1.2
COc1cc(NC(=O)c2cccnc2)c(Cl)cc1NC(=O)c1ccccc1	1.9	0.3	2.7	1.2	3.1	-2.2	.	.
COc1cc(C)ccc1OCc1cc(C(=O)N2C[C@H]3CC[C@H]2C3)no1	0.9	-1.2	-1.1	0.1	-0.1	2.7	.	.
CCC(=O)Nc1ccc(N2CCC(C)CC2)cc1	3.5	-1.3	1.8	1.3	0.2	9.6*	4.3	4.0
COc1ccccc1Cc1c(-c2ccc(F)cc2)nc2c(C)cc(Br)cn12	0.0	-0.8	3.1	.	0.2	-1.7	.	.
Nc1nc(SCC(=O)NC2CCCC2)[nH]c(=O)c1NC(=O)c1cccs1	2.9	-0.9	-1.5	1.7	-0.6	-1.2	.	.
C[C@H]1[C@H](NC(=O)c2ccc(Cl)c(Cl)c2)CC[C@@]23CCCN2C(=O)CCC[C@@H]13	-1.1	-1.4	-2.3	.	.	.	.	.
O=C(O)c1ccc2nc(-c3ccccc3)c(-c3ccccc3)nc2c1	-4.3	-1.5	1.4	-1.9	-0.8	10.2*	4.0	1.6
Cc1ccc(C(=O)NNC(=O)Cc2cccs2)cc1	2.4	0.7	4.0	-0.4	0.9	9.1*	2.5	1.7
CCOC(=O)c1c(C)[nH]c(C)c1S(=O)(=O)NCCc1ccc(SC)cc1	-1.1	-1.5	-1.5	0.9	-0.3	11.8*	-1.3	0.9

Screening data from PubChem BioAssay.
